Rows were chosen to be rich in hits. Some 21% of all compounds tested hit in one or more screens of this group.
Pf growth 96h = Primary qHTS for delayed death inhibitors of the malarial parasite plastid, 96 hour incubation; Potency, µM (top dose mostly 28.7 µM), inactives show at the highest dose activity change, negative = inhibition, actives largely listed as inhibitors; P. falciparum luciferase reporter growth, 96 h; hit rate 6.9% among 320,000; note: potency is the fitted concentration of half-maximal effect; % is set by controls: 0 for no effect and ±100 for the full control effect
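Parasite growth measured via integrated firefly luciferase reporter in P. falciparum. Infected erythrocytes at 2% hematocrit, 0.05% parasitemia final were treated 96 hours at 37 C under 5% CO2, and luminescence was read.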
Pf growth 48h = Primary qHTS for delayed death inhibitors of the malarial parasite plastid, 48 hour incubation; Potency, µM (titrated, usually from 28.7 µM), inactives show top-dose activity change, negative = inhibition, usual class: inhibitors; hit rate 5.9% among 310,000; P. falciparum luciferase growth in erythrocytes, 48 h; note: potency is the fitted concentration of half-maximal effect; % is set by controls: 0 for no effect and ±100 for the full control effect
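Cell-based growth assay: transgenic P. falciparum expressing firefly luciferase, cultured in red cells within RPMI 1640 containing 0.5% w/v Albumax, 24 mM bicarbonate and gentamycin. A drop in luciferase activity indicates inhibition.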
Shiga toxin inh = A qHTS for Small Molecule Inhibitors of Shiga Toxin; Vero cells, Shiga toxin protein synthesis inhibition reporter; inhibition, % at 38.7 µM; hit rate 9.2% among 290,000; in the data active = inhibition mostly above about 28%, no sharp cut-off; inactive = mostly below about 43%; note: 0% is about no effect
Cycloheximide cs = Cycloheximide Counterscreen for Small Molecule Inhibitors of Shiga Toxin; cell reporter, cycloheximide protein synthesis inhibition counterscreen; max response, %; hit rate 12% among 300,000; AID 2314, 2010; in the data active = max response mostly above about 13%, no sharp cut-off; inactive = mostly below about 14%; note: read at 38.3 µM for the half of the compounds with a filed dose; 0% is about no effect
Starred values were filed as active, the others as inactive; u = inconclusive; x = not tested or not shown. Unless noted, calls come from the whole dose curve; as a rule, active = well fitted inhibition curve with a large enough effect; inconclusive = small, poorly fitted or top-dose-only effect, or another doubt; inactive = no such curve, though single readings can be large or run the other way.

SMILES	Pf growth 96h	Pf growth 48h	Shiga toxin inh	Cycloheximide cs
Cc1coc2c1c(C)cc1oc(=O)c(CC(=O)NCCCN3CCCC3=O)c(C)c12	-23%	-1%	-13	2
CCOC(=O)C1=C(COC(=O)/C=C/c2ccc(SC)cc2)NC(=O)NC1C (stereo not given)	14%	-4%	x	x
CC(C)S(=O)(=O)c1cnc(-c2ccccn2)nc1N	u	u	23	-2
CCN(CC)CCCNC(=O)C1CCC(CNS(=O)(=O)c2ccc(Cl)cc2)CC1 (stereo not given)	-46%	5%	-9	2
CCOC(=O)C1(Cc2cccc(Cl)c2)CCCN(C(=O)c2ccc(C)nc2)C1 (stereo not given)	15µM*	-14%	-4	-2
N=c1c2c3c(sc2nc2n1CCC2)CCCC3	18%	4%	-9	-5
CCCCCCC(=O)Nc1nc(C)c(-c2csc(Nc3cc(Cl)ccc3C)n2)s1	u	u	2	-2
CCN1CCN(c2cc(C)c3cc(NC(=O)CCC(=O)Nc4ccc(OC)cc4OC)ccc3n2)CC1	u	13µM*	-11	-4
COc1ccc(C(CCN2CCN(c3ccccc3)CC2)c2c(OC)cc(OC)c3c(-c4ccccc4)cc(=O)oc23)cc1 (stereo not given)	4.7µM*	3.3µM*	1	12
O=C(Cn1c2ccccc2c(=O)c2cc([N+](=O)[O-])ccc21)Nc1ccccc1Cl	9.3µM*	u	19	9
CCOC(=O)CC(=O)CSc1nnc2sc3ccccc3n12	22%	0%	0	4
O=[N+]([O-])c1ccc(Sc2nc3ccccc3o2)c([N+](=O)[O-])c1	u	x	55*	10
COc1cccc(C(=O)Nc2ccc3c(C)cc(=O)oc3c2)c1	34%	300%	115*	62*
C=CCNc1nc(C2(C)CC3(CC(C)(C)OC3=O)C(=O)O2)cs1 (stereo not given)	19%	3%	-15	1
O=C(c1ccccc1)c1cnc(Nc2ccccc2Cl)s1	340%	272%	89*	42*
O=C(c1cncs1)N1CCCC(CNS(=O)(=O)c2cccs2)C1 (stereo not given)	15%	5%	-8	1
O=CN(Cc1ccco1)C1(C(=O)NC2CCCCC2)CCCCC1	-6%	4%	31	6
CCNC(=O)C(=O)NCC(c1cccs1)S(=O)(=O)c1ccc(C)cc1 (stereo not given)	4.1µM*	22%	18	-6
C=CCNC(=S)N/N=C/c1ccc(-c2cc(Cl)ccc2Cl)o1	1%	u	9	3
CC(C)c1nc2sc(C(=O)O)c(N)c2c2c1CCCC2	13µM*	u	-2	-3
COc1ccc2c(c1)CCc1c(C(=O)NCCc3ccc(OC)c(OC)c3)noc1-2	16%	11%	4	-1
O=C1CS/C(=N/N=C/c2ccccc2OS(=O)(=O)c2ccccc2)N1	u	-27%	-8	3
Cc1onc(-c2ccccc2Cl)c1C(=O)NC(=S)Nc1ccccc1F	46%	4.1µM*	12	9
O=C(N/N=C/c1ccc(Sc2ccccn2)o1)c1cc2ccccc2cc1O	u	u	24	22*
C=CCOC(=O)C1=C[C@H](C2CC2)[C@@H](CCCO)[C@H](OCC)O1	u	-23%	-1	-1
SMILES	Pf growth 96h	Pf growth 48h	Shiga toxin inh	Cycloheximide cs
Cc1ccnc(NC(=O)CSc2nnc3c(n2)[nH]c2ccccc23)c1	-4%	8%	47*	33*
CC(C)Oc1cccc(C(=O)NC(=S)Nc2ccccc2)c1	86%	266%	120*	94*
O=C(COC(=O)c1cccs1)c1ccc2c(c1)OCCO2	32%	x	-14	-2
COc1ccc(CNC(=O)Cn2nc(C(F)(F)F)cc2C)cc1	13µM*	0%	-8	7
Cc1ccc(C)c(S(=O)(=O)N2CCN(C(=O)c3cc(-c4cccs4)nn3-c3ccccc3)CC2)c1	13µM*	7.4µM*	x	x
CN1CCC(CNC(=O)Nc2csc3ccccc23)CC1	59%	0%	36	25
Cc1nn(Cc2ccc(Cl)cc2)c(C)c1NC(=O)c1noc2c1CCc1ccccc1-2	59%	x	-19	-5
Cc1ccc(-c2n[nH]c(=O)c3ccccc23)cc1S(=O)(=O)NCCO	x	15%	-9	2
Cc1ccc(-c2nnn(CC(=O)N(c3ccccc3F)C(C(=O)NCC3CCCO3)c3c[nH]c4ccccc34)n2)cc1 (stereo not given)	12µM*	12µM*	-5	1
CCc1ccccc1N1C(=O)[C@@H]2Cc3ccccc3CN2C1=O	-4%	37%	-4	10
COC(=O)c1cc(NC(=O)Cc2ccccc2[N+](=O)[O-])cc(C(=O)OC)c1	0%	u	-13	5
CN(Cc1c(F)cccc1Cl)C(=O)c1cc2ccccc2o1	-15%	9%	35	37*
O=C(c1ccco1)N1CCN(c2nc3ccsc3c(=O)s2)CC1	-20%	2%	49*	31*
COC(=O)c1c(NC(=O)Cc2ccccc2)sc2c1CC(C)(C)NC2(C)C	u	u	-6	-1
COc1ccc(-c2nc(N3CCN(S(=O)(=O)c4ccc(C)cc4)CC3)c3ccccc3n2)cc1	x	x	73	27*
CC(=O)Nc1ccc(S(=O)(=O)NCCC(=O)NCCOc2ccccc2)cc1	1%	-11%	x	x
COc1ccc(CN2CCNC(=O)C2CC(=O)N2CCCCO2)c(OC)c1 (stereo not given)	5%	30%	-2	-3
O=C(CSc1nnc(-c2ccccc2O)o1)Oc1ccc(OCc2ccccc2)cc1	u	-14%	101*	31*
Cc1ccc(-c2nc3nc4ccccc4nc3n2Cc2ccco2)cc1	-77%	147%	63*	52*
Cc1nn(CCc2nc(-c3ccco3)cs2)c2[nH]c(=O)cc(C(F)(F)F)c12	9.3µM*	x	5	-1
COc1ccc(C)cc1S(=O)(=O)N(CC(=O)Nc1ccc2c(c1)OCCO2)Cc1ccccc1	u	x	15	9.8*
CCc1ccc(OCCSc2nc3ccccc3n2CC(=O)O)cc1	-2%	-18%	-9	-2
O=C(CSc1nc2ccccc2o1)Nc1nc(-c2ccccc2)c(-c2ccccc2)s1	-18%	-4%	-4	-6
O=C(N/N=C/c1cccc(OC(=O)N2CCOCC2)c1)c1cccs1	4%	61%	0	27*
CCc1cc2c(COC(=O)CCNS(=O)(=O)c3cccc(C(F)(F)F)c3)cc(=O)oc2cc1O	u	4.7µM*	x	x
O=C(OCC(=O)c1ccco1)c1ccc2ncsc2c1	x	43%	58	29*
COc1ccccc1Nc1ccc(Nc2ccccc2OC)nn1	u	82%	175*	29*
CCN(CC)S(=O)(=O)c1ccc(N2CCOCC2)c(NC(=O)C2CCCC2)c1	12µM*	u	46	5
